The values that follow come from PubChem BioAssay (NCATS).

The subject of experiment [1] is Zika virus NS2B-NS3 protease (unlinked complex). The experiment can be described thus: Primary screen GU Rhodamine qHTS for Zika virus inhibitors: Unlinked NS2B-NS3 protease assay (AID 1347159). Further: nearly all actives have a fitted effect of over 60% in size. Particulars: Recombinant ZIKV NS2B-NS3 protease, Rhodamine110 substrate fluorescence; series mostly up to 107 µM. Put shortly:
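Noncovalent NS2B hydrophilic domain–NS3 protease domain complex (25 nM) preincubated 15 min at room temperature with compounds (up to 114 microM) in 10 mM Tris-HCl pH 8.0, 0.01% Tween 20; 1.5 microM Rhodamine110 substrate added, fluorescence change over 15 min fitted to Hill equation.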
On the technique in general: qHTS replaces the single test concentration by a dilution series.

The subject of experiment [2] is Zika virus NS2B-NS3 protease (linked construct). The experiment can be described thus: Primary screen NINDS Rhodamine qHTS for Zika virus inhibitors (AID 1347160). Further: nearly all actives have a fitted effect of over 55% in size. Particulars: purified NS2B-NS3 protease, Rhodamine110 substrate fluorescence; series mostly up to 57.1 µM. The method in brief: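 Purified linked NS2B-NS3 protease (NS2B hydrophilic domain joined to NS3 protease by flexible linker), 25 nM in 10 mM Tris-HCl pH 8.0, 0.01% Tween 20. Compounds titrated, 15 min preincubation at room temperature; 1.5 microM Rhodamine110 substrate, FITC fluorescence change over 15 min.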

Results filed as inconclusive are left out. Entries that show only a call come without a potency. Active and inactive are the calls of the source. The call rests on the fitted dose curve; in most records, active means well fitted inhibition curve with a large enough effect; inconclusive means small, poorly fitted or top-dose-only effect; inactive means no such curve, though single readings can be large or run the other way.
Potency means the concentration at half of the fitted maximal effect.

In the case of `C[C@@H]1O[C@@H](O[C@@H]2[C@@H](O)[C@@H](O)[C@H](O[C@@H]3[C@@H](O)[C@@H](O[C@]4(CO)O[C@H](CO)[C@@H](O)[C@@H]4OC(=O)/C=C/c4ccc(O)cc4)O[C@H](CO)[C@H]3OC(=O)/C=C/c3ccc(O)cc3)O[C@H]2C)[C@H](O)[C@H](O)[C@H]1O`, the Potency result in experiment [1] and in experiment [2] was “inactive” each time.
`O=C(C1CC1)N1CC[C@@H](Cc2n[nH]c(=O)n2-c2ccc(-c3ccc4occc4c3)cc2)C1`: the Potency result in experiment [1] and in experiment [2] was “inactive” in each case.
Take `CN1C(=O)c2ccccc2-n2c(nc3ccccc3c2=O)[C@@]12O[C@H]2c1ccccc1`: the Potency entry in experiment [1] and in experiment [2] was “inactive” throughout.
As for `CC1CCC2C(C)(C)CC(C)(CO)C2(O)C1C(=O)O` (stereo unspecified), the Potency entry in experiment [1] and in experiment [2] was “inactive” in each case.
For `NC(=O)c1cccc(-c2cc(O)cc(OC(=O)NC3CCCCC3)c2)c1`, the Potency entry in experiment [1] and in experiment [2] was “inactive” in each case.
As for `O=C(O)C[C@@H](NC(=O)c1cc(-c2ccc(-c3ccncc3)cc2)cs1)c1ccccc1`, the Potency in experiment [1] was 15.8 µM (active); in experiment [2] it was 20 µM (active).
For `CC1(C)CC[C@]2(C(=O)O)CC[C@]3(C)C(=CCC4[C@@]5(C)C[C@H](O)[C@H](O[C@@H]6OC[C@H](O)[C@H](O)[C@H]6O)[C@@](C)(CO)C5CC[C@]43C)[C@@H]2C1` (stereo partly specified) the same measures were “inactive” and “inactive”.
For `COC(=O)[C@@]1(C)CC[C@]2(C(=O)O[C@@H]3O[C@H](CO)[C@@H](O)[C@H](O)[C@H]3O)CC[C@]3(C)C(=CCC4[C@@]5(C)CC[C@H](O[C@@H]6O[C@H](C(=O)O)[C@@H](O)[C@H](O)[C@H]6O)C(C)(C)C5CC[C@]43C)[C@@H]2C1` (stereo partly specified), in that order: “inactive” and “inactive”.
